# What was measured:
# Experiment in all cases: DAPPL (digital affinity profiling via proximity ligation, sequencing); 10 mM Tris-HCl pH 7.5, 50 mM NaCl, 1 mM DTT, 4% glycerol, room temperature, 30 min; GST-TFs on glutathione beads, 16-mer random dsDNA library, 0.1% formaldehyde crosslink after washing; high values mean tight binding
# FLI1 = target: T1, FLI1 (Homo sapiens, UniProt Q01543 1-452); details: protein: recombinant; tags: N-terminal GST; dsDNA, one strand shown
# T1 sequence: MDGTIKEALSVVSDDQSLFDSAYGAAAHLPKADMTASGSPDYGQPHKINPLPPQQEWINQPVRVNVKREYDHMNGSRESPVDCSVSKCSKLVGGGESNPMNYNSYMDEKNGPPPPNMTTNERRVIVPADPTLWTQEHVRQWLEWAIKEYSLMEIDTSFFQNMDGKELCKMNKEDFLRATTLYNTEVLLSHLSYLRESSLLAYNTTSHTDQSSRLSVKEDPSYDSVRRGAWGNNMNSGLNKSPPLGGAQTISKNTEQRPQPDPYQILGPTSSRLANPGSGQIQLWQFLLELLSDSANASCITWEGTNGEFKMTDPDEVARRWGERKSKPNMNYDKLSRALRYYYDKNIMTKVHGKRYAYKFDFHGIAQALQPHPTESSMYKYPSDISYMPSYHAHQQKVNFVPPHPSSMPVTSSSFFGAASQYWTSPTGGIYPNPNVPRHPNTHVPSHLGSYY
# In short: (§1)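 Each value of binding signal is a hexamer's read frequency for a factor divided by the same hexamer's frequency in the tag-only sample. Barcoded, bead-captured GST fusions of human transcription factors made in yeast were pooled with that sample and incubated with 200 nmole of a random double-stranded 16-mer DNA library in Tris/NaCl/DTT/glycerol buffer at room temperature for 30 min. Washing, 0.1% formaldehyde crosslinking, proximity ligation, PCR and Illumina NextSeq500 sequencing followed.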
# ELK1 = target: T2, ELK1 (Homo sapiens, UniProt P19419 1-428); details: protein: recombinant; tags: N-terminal GST; dsDNA, one strand shown
# T2 sequence: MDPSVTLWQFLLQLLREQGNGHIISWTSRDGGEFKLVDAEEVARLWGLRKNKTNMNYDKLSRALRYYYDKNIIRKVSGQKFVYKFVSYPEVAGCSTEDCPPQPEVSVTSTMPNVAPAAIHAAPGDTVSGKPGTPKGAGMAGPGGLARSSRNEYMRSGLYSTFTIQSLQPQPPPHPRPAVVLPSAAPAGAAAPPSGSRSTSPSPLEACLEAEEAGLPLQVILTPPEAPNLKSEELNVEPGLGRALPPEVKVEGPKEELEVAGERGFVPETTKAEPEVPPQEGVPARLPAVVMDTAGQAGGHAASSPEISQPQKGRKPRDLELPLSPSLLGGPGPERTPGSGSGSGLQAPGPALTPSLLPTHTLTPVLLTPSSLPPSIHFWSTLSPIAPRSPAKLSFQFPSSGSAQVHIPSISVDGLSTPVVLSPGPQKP
# In short: as §1
# GABPA = target: T3, GABPA (Homo sapiens, UniProt Q06546 1-454); details: protein: recombinant; tags: N-terminal GST; dsDNA, one strand shown
# T3 sequence: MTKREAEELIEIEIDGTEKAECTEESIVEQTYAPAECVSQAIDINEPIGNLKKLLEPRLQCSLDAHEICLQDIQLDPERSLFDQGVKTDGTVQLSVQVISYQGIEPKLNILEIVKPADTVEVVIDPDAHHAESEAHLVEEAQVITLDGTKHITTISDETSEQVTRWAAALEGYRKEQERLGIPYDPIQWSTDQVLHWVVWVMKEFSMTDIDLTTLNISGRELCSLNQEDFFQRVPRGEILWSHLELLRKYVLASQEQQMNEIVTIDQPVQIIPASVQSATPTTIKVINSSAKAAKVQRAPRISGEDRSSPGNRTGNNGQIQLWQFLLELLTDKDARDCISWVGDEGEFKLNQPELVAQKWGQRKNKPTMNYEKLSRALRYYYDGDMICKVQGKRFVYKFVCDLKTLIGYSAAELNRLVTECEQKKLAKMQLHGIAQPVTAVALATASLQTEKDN
# In short: as §1
# ERG = target: T4, ERG (Homo sapiens, UniProt P11308 1-479); details: protein: recombinant; tags: N-terminal GST; dsDNA, one strand shown
# T4 sequence: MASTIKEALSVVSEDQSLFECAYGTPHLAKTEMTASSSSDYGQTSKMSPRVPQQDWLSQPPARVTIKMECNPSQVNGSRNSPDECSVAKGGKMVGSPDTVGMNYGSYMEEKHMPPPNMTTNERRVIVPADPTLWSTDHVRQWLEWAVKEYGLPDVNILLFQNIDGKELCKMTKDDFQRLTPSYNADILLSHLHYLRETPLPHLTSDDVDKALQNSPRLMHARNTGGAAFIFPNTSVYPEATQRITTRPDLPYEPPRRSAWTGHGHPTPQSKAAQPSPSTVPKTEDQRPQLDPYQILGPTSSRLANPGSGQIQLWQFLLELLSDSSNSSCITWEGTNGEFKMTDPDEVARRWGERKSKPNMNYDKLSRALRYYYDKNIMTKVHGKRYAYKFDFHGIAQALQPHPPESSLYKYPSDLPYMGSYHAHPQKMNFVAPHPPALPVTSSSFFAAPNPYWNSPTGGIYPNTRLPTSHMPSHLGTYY
# In short: as §1
# ELF1 = ELF1 (Homo sapiens, UniProt P32519 1-619); details: protein: recombinant; tags: N-terminal GST; dsDNA, one strand shown
# Sequence of ELF1 (P32519 whole entry): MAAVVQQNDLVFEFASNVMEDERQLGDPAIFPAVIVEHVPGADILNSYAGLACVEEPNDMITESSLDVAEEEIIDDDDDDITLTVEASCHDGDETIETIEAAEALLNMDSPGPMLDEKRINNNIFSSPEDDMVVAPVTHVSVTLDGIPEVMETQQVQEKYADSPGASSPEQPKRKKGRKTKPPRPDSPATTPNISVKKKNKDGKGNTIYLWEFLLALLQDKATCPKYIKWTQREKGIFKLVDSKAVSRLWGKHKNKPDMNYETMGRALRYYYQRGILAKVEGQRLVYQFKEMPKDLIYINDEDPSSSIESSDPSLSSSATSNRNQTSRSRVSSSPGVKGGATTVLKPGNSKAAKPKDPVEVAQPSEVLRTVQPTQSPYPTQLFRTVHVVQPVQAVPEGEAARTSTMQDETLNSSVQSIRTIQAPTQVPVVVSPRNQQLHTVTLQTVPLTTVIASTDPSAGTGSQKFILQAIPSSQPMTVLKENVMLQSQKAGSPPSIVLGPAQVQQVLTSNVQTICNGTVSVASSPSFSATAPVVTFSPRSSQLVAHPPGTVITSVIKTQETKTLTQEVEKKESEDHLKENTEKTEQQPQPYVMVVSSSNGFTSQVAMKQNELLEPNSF
# In short: as §1
# EHF = target: T5, EHF (Homo sapiens, UniProt Q9NZC4 1-300); details: protein: recombinant; tags: N-terminal GST; dsDNA, one strand shown
# T5 sequence: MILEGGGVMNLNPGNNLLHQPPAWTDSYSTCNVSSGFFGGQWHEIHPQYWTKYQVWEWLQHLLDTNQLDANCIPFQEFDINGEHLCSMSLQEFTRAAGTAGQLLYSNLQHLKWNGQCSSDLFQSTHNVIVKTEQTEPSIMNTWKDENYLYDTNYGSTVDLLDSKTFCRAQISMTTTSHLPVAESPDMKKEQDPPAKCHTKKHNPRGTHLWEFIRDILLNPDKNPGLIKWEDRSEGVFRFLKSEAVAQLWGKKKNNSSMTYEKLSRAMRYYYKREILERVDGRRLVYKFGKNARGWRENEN
# In short: as §1
# SPI1 = SPI1 (Homo sapiens, UniProt P17947 1-270); details: protein: recombinant; tags: N-terminal GST; dsDNA, one strand shown
# In short: as §1
# SPIB = SPIB (Homo sapiens, UniProt Q01892 1-262); details: protein: recombinant; tags: N-terminal GST; dsDNA, one strand shown
# Sequence of SPIB (Q01892 whole entry): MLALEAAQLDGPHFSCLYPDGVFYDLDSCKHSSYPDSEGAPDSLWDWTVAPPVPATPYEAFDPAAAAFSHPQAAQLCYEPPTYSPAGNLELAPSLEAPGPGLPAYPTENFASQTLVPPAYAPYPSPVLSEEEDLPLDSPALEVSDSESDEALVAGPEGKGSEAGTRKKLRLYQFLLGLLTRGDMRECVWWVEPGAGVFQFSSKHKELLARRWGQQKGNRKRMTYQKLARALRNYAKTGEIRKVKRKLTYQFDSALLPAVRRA
# In short: as §1
# ELK3 = target: T6, ELK3 (Homo sapiens, UniProt P41970 1-407); details: protein: recombinant; tags: N-terminal GST; dsDNA, one strand shown
# T6 sequence: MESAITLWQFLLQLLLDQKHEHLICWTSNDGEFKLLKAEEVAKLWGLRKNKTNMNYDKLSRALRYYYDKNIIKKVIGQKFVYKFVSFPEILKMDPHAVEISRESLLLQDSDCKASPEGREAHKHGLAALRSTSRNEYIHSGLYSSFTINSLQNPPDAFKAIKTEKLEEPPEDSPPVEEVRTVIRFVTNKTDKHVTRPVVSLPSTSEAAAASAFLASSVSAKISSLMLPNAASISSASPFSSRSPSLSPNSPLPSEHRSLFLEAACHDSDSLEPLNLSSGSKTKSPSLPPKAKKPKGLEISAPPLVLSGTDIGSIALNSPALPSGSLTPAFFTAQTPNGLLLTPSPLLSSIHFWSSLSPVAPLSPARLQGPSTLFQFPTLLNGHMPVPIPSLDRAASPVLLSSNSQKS
# In short: as §1
# FEV = target: T7, FEV (Homo sapiens, UniProt Q99581 1-238); details: protein: recombinant; tags: N-terminal GST; dsDNA, one strand shown
# T7 sequence: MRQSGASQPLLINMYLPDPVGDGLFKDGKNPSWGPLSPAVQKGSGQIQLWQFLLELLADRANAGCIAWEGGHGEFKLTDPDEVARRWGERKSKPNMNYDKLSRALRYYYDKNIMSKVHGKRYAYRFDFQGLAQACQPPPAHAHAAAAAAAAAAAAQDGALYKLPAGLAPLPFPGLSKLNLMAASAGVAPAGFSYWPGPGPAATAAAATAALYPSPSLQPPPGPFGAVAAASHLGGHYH
# In short: as §1
# ETV5 = ETV5 (Homo sapiens, UniProt P41161 1-510); details: protein: recombinant; tags: N-terminal GST; dsDNA, one strand shown
# Sequence of ETV5 (P41161 whole entry): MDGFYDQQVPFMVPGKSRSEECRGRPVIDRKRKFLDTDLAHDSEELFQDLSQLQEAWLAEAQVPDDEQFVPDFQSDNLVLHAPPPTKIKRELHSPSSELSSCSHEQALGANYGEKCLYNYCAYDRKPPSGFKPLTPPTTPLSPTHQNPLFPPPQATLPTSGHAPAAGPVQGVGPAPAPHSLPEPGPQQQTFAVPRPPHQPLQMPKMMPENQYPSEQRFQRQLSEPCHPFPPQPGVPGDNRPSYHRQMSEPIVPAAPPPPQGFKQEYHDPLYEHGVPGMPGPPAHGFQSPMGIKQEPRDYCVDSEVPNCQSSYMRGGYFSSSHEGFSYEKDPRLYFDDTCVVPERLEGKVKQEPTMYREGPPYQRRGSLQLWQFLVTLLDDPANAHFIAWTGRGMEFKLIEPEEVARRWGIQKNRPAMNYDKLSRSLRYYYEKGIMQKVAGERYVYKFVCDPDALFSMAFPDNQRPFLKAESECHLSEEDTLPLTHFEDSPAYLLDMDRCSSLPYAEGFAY
# In short: as §1
# HSF1 = HSF1 (Homo sapiens, UniProt Q00613 1-529); details: protein: recombinant; tags: N-terminal GST; chain copies: 3; dsDNA, one strand shown
# Sequence of HSF1 (Q00613 whole entry): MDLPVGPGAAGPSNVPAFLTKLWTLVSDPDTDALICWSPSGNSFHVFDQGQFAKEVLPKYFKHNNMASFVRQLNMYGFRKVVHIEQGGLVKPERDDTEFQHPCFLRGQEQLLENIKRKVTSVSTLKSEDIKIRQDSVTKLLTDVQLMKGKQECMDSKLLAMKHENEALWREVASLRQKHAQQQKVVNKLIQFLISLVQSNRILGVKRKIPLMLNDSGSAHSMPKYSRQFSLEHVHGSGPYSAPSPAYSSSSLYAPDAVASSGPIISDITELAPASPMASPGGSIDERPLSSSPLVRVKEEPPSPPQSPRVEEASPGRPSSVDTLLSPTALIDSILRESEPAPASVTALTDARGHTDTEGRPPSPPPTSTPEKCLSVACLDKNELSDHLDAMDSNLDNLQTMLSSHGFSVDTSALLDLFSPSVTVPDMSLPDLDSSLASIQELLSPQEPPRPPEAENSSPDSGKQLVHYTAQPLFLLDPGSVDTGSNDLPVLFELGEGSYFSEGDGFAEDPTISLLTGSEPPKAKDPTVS
# In short: as §1
# SPIC = target: T8, SPIC (Homo sapiens, UniProt Q8N5J4 1-248); details: protein: recombinant; tags: N-terminal GST; dsDNA, one strand shown
# T8 sequence: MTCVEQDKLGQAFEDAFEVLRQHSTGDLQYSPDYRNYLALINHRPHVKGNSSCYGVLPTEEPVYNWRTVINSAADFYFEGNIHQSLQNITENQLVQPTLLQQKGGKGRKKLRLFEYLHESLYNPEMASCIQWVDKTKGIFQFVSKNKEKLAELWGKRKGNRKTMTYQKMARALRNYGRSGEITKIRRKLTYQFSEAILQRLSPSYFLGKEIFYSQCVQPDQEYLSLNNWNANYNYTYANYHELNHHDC
# In short: as §1
# ELF4 = ELF4 (Homo sapiens, UniProt Q99607 1-663); details: protein: recombinant; tags: N-terminal GST; dsDNA, one strand shown
# Sequence of ELF4 (Q99607 whole entry): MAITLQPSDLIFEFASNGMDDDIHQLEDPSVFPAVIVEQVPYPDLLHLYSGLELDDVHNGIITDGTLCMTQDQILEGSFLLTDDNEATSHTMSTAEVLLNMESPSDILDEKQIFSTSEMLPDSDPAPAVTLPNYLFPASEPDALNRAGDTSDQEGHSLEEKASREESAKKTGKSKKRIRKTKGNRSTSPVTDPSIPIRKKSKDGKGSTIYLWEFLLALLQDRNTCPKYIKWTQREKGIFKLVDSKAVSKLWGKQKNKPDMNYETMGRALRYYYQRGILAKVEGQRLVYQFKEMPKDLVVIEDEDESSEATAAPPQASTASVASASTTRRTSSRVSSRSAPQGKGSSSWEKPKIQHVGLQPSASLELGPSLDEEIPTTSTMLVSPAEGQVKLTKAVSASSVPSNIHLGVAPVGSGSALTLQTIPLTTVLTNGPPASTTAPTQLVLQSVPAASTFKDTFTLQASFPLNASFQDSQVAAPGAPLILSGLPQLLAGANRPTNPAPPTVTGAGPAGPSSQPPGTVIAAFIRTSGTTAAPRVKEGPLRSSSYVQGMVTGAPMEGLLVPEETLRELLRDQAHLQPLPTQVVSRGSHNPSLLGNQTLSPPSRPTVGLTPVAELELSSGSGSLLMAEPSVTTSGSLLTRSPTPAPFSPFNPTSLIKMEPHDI
# In short: as §1
# ELK4 = target: T9, ELK4 (Homo sapiens, UniProt P28324-2 1-405); details: protein: recombinant; tags: N-terminal GST; dsDNA, one strand shown
# T9 sequence: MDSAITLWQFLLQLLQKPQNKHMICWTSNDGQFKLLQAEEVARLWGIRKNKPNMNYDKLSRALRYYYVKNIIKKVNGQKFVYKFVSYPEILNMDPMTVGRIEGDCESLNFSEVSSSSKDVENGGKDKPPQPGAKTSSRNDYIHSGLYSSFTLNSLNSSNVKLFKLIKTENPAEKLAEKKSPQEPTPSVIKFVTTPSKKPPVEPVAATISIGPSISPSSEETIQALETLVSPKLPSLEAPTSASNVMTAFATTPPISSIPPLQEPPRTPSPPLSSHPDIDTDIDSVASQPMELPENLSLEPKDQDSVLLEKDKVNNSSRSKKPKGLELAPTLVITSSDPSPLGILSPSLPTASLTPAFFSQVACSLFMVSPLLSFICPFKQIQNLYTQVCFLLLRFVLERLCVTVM
# In short: as §1
# ETV2 = target: T10, ETV2 (Homo sapiens, UniProt O00321 1-342); details: protein: recombinant; tags: N-terminal GST; dsDNA, one strand shown
# T10 sequence: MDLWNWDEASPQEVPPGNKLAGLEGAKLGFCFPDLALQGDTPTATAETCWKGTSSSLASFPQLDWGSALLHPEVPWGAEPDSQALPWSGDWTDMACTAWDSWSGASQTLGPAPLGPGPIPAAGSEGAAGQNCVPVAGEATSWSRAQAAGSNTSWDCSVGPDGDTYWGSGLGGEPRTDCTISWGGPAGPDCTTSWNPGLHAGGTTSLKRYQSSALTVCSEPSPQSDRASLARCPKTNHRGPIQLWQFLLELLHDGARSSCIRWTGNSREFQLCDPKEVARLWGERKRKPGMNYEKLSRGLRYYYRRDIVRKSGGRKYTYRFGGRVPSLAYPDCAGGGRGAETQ
# In short: as §1
# ELF3 = target: T11, ELF3 (Homo sapiens, UniProt P78545 1-371); details: protein: recombinant; tags: N-terminal GST; dsDNA, one strand shown
# T11 sequence: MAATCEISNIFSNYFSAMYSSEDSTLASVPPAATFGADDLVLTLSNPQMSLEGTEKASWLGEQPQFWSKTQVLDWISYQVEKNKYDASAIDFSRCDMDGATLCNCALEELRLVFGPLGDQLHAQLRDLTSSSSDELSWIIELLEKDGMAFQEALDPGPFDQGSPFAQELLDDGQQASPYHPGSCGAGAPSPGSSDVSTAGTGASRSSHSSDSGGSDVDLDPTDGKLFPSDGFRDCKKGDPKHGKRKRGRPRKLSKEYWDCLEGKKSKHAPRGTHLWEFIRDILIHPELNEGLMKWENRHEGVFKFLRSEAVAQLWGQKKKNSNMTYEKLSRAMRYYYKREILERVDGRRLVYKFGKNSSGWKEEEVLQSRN
# In short: as §1
# CRX = CRX (Homo sapiens, UniProt O43186 1-299); details: protein: recombinant; tags: N-terminal GST; dsDNA, one strand shown
# Sequence of CRX (O43186 whole entry): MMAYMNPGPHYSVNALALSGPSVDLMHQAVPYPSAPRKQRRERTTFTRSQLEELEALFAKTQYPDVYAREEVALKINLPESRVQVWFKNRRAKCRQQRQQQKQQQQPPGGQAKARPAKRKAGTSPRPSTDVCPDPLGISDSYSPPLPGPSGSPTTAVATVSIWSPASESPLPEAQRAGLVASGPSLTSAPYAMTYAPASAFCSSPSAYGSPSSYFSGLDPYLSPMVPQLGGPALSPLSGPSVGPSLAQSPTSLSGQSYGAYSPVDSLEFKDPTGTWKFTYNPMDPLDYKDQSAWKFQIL
# In short: as §1
# ETV1 = ETV1 (Homo sapiens, UniProt P50549 1-477); details: protein: recombinant; tags: N-terminal GST; dsDNA, one strand shown
# Sequence of ETV1 (P50549 whole entry): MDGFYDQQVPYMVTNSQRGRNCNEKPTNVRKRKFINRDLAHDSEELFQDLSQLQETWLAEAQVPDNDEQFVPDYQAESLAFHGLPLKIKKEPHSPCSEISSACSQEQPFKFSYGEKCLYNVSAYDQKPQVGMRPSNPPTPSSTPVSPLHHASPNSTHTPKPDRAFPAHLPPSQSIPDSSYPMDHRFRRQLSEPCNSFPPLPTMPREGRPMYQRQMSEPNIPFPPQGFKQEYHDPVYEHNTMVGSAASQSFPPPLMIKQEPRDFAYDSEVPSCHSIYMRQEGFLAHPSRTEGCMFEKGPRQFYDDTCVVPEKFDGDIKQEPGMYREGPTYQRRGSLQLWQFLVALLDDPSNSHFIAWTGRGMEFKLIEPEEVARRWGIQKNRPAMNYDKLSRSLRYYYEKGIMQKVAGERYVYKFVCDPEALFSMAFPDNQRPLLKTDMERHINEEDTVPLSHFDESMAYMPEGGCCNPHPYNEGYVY
# In short: as §1
sequence,measurement,setting,value
TTAAAT,binding signal,FLI1,"1.17 fold enrichment (6-mer frequency, TF over GST control)"
same,binding signal,ELK1,"1.11 fold enrichment (6-mer frequency, TF over GST control)"
same,binding signal,GABPA,"1.1 fold enrichment (6-mer frequency, TF over GST control)"
same,binding signal,ERG,"1.11 fold enrichment (6-mer frequency, TF over GST control)"
same,binding signal,ELF1,"1.19 fold enrichment (6-mer frequency, TF over GST control)"
same,binding signal,EHF,"1.14 fold enrichment (6-mer frequency, TF over GST control)"
same,binding signal,SPI1,"1.12 fold enrichment (6-mer frequency, TF over GST control)"
same,binding signal,SPIB,"1.13 fold enrichment (6-mer frequency, TF over GST control)"
same,binding signal,ELK3,"1.25 fold enrichment (6-mer frequency, TF over GST control)"
same,binding signal,FEV,"1.16 fold enrichment (6-mer frequency, TF over GST control)"
same,binding signal,ETV5,"1.2 fold enrichment (6-mer frequency, TF over GST control)"
same,binding signal,HSF1,"1.85 fold enrichment (6-mer frequency, TF over GST control)"
same,binding signal,SPIC,"1.21 fold enrichment (6-mer frequency, TF over GST control)"
same,binding signal,ELF4,"1.14 fold enrichment (6-mer frequency, TF over GST control)"
same,binding signal,ELK4,"1.22 fold enrichment (6-mer frequency, TF over GST control)"
same,binding signal,ETV2,"1.25 fold enrichment (6-mer frequency, TF over GST control)"
same,binding signal,ELF3,"1.22 fold enrichment (6-mer frequency, TF over GST control)"
same,binding signal,CRX,"2.92 fold enrichment (6-mer frequency, TF over GST control)"
same,binding signal,ETV1,"1.16 fold enrichment (6-mer frequency, TF over GST control)"
